Source: PubChem
An excerpt weighted towards active compounds, which were near 10% of everything screened.
MCF10A rerep: induces DNA re-replication in MCF 10a normal breast cells; MCF 10A DNA re-replication, Hoechst nuclear intensity, 48 h; Potency, µM (doses to about 46.1 µM), for inactives: top-dose activity, positive = re-replication, actives largely listed as activators; 2.9% of 350,000 active; AID 624296; also: % of control where 0% means no effect; nearly all actives have a fitted effect of over 50% in size
Gal4-VP16 FLuc: counter-screen for ROR gamma inhibitors: Gal4-VP16 reporter; Drosophila S2 Gal4-VP16 UAS-luciferase, luminescence, 20 h; Potency, µM (top dose mostly 53.6 µM), inactives show at the top dose activity, negative = inhibition, most hits filed as inhibitors; 3.5% of 310,000 active; AID 2546;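 also: Gal4-VP16 expression switched on by copper sulfate through the metallothionein promoter; % is scaled to controls: 0 for no effect and ±100 for the full control effect; nearly all actives have a fitted effect of over 50% in size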
KB-3-1 cytotox: KB-3-1 parental cell cytotoxicity. KB-3-1 viability, CellTiter-Glo ATP luminescence, 72 h. Potency, µM (highest dose often 46.1 µM), hits mostly cytotoxic. 1.4% of 400,000 active; also: % is scaled to controls: 0 for no effect and ±100 for the full control effect; nearly all actives have a fitted effect of over 60% in size
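KB-3-1 cells, DMEM (no phenol red) + 10% FBS; compound by pin transfer, 72 h, 37 °C. Readout: CellTiter-Glo luminescence after 10 min. Data normalized, curve-fitted.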
SW480 rereplic: inducers of DNA re-replication in SW480 colon cancer cells; SW480 DNA re-replication, Hoechst DNA content imaging, 48 h; Potency, µM (titrated, usually from 46.1 µM), for the others: at the top dose re-replication activation, actives largely listed as activators; 1.8% of 340,000 active; AID 624297; also: % of control where 0% means no effect; nearly all actives have a fitted effect of over 55% in size
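Image-based read-out: total Hoechst fluorescence of nuclei (405 nm excitation, 500-530 nm emission), with hits raising the fraction of high-intensity nuclei. SW480 colon cells incubated 48 hr with compounds at 37 C.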
KB-V1 cytotox: kills drug-selected multidrug resistant KB-V1 cells; KB-V1 MDR cells viability, CellTiter-Glo, 72 h; Potency, µM (series often up to 46.1 µM), usual class: cytotoxic; 3.4% of 400,000 active; AID 1347076; also: % is scaled to controls: 0 for no effect and ±100 for the full control effect; nearly all actives have a fitted effect of over 60% in size
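Cytotoxicity via CellTiter-Glo luminescence after 72 h compound exposure at 37 degrees C. Cells: drug-selected KB-V1 line, DMEM phenol-red free plus 10% FBS. Compounds tested at multiple concentrations; normalized data fitted to concentration-effect curves.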
RORgamma inh: blocks mouse ROR gamma transcriptional activity | Potency, µM (highest dose often 53.6 µM), inactives show at the top dose activity change, negative = inhibition, hits mostly inhibitors | Drosophila S2 Gal4-RORgamma UAS-luciferase reporter, 20 h | 5.4% of 310,000 active; also: % is scaled to controls: 0 for no effect and ±100 for the full control effect; nearly all actives have a fitted effect of over 60% in size
Target sequence (P51450 whole entry, looked up, the tested form may be a part): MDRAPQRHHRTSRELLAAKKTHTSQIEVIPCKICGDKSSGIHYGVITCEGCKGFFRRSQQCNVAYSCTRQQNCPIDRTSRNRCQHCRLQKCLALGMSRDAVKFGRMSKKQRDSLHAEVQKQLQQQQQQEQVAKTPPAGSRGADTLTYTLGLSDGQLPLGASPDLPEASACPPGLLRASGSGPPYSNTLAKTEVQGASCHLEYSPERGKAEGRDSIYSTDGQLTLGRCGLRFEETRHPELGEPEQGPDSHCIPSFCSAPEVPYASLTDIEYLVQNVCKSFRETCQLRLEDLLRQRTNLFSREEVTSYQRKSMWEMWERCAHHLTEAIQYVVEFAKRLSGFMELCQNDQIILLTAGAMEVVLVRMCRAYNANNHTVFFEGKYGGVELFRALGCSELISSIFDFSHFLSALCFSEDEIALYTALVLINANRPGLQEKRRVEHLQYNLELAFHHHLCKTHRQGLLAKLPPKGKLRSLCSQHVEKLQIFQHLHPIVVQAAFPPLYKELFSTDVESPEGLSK
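Schneider cells (Drosophila), stable Gal4 DBD–ROR gamma + UAS-luc; 1 hr cmpd preincubation; Cu2+ induction 700 uM final; 20 hr ambient; luminescence.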
The depositor's hits bear a star; i = inactive; ? = inconclusive; . = no result shown; [ ] = remark or other dose. Calls follow the shape of the dose curve; as a rule, active = well fitted curve in the direction sought with a large enough effect; inconclusive = small, poorly fitted or top-dose-only effect, or another doubt; inactive = no such curve, though single readings can be large; an effect the other way counts as inactive or inconclusive. Potency is read from the fitted curve at half-maximal effect.

SMILES	MCF10A rerep	Gal4-VP16 FLuc	KB-3-1 cytotox	SW480 rereplic	KB-V1 cytotox	RORgamma inh
CC(Nc1cc(N2CCN(C(=O)C(C)(C)C)CC2)ccc1[N+](=O)[O-])c1ccccc1 (stereo not drawn)	18%	-13%	?	15%	10µM*	32%
S=C(NC1CC1)N1CCc2ccccc2C1	-9%	19%	i	-7%	i	?
O=C(COc1ccccc1)Nc1cccc(-c2nc3cc4ccccc4cc3[nH]2)c1	15µM*	2µM*	?	?	9.2µM*	1µM*
COC(=O)COn1c(-n2nc(C)cc2C)nc2ccccc2c1=O	9%	8.9µM*	?	6%	i	4µM*
CC(C)(C)NC(=O)C(c1c[nH]c2ccccc12)N(C(=O)Cn1nnc(-c2ccc(Cl)cc2)n1)c1ccccc1F (stereo not drawn)	4%	-13%	i	.	i	-1%
COCCN1C(=O)CCC1(C)C(=O)Nc1ccc2c(c1)OCCO2 (stereo not drawn)	.	.	i	.	i	.
NC(Cc1ccc(C(F)(F)F)cc1)c1csc(Nc2nncc3ccccc23)n1 (stereo not drawn)	.	.	?	.	16µM*	.
CC(=O)N1CCc2cc(S(=O)(=O)NCCC(=O)NCCc3ccc(C)cc3)ccc21	9%	3.5µM*	i	2%	i	?
COc1ccc(Cl)cc1NC(=O)C1CCN(S(=O)(=O)c2ccc3c(c2)CCCN3C(=O)C2CCC2)CC1	.	.	i	.	i	.
c1ccc(-c2cn(-c3ccccc3)c3ncnc(NCCCN4CCOCC4)c23)cc1	?	-2%	i	0%	i	-17%
CCOC(=O)[C@]12CCCC=C1N(Cc1cccc3ccccc13)C(=O)[C@H](CC(=O)NCCCCc1ccccc1)C2	.	.	i	.	?	.
Cc1cccc(/C=N/NC(=O)CC(=O)NCCc2ccccc2)c1	4%	.	i	-8%	i	.
Cc1ccc(C(=O)CSC2=C(C#N)C(c3ccco3)CC(=O)N2)c(C)c1 (stereo not drawn)	25%	25%	i	-3%	15µM*	9%
COc1ccc(C(=O)c2ccc(OC)c(OC)c2OC)cc1	3.7µM*	.	5.8µM*	5.8µM*	2.3µM*	.
Cc1cc(N2CCCCC2)nc2ccc(NC(=O)/C=C/c3ccc(OC(C)C)cc3)cc12	.	.	i	.	i	.
Cc1ccc2nc3c(c(N)c2c1)CCN3C	23µM*	-1%	i	28%	i	-6%
CCOC(=O)Cn1c(=O)n(C2CCCCC2)c2nc(-c3cccc(C)c3)nc(C(N)=O)c21	.	.	i	.	i	.
Cc1ccccc1-c1nc(SCC(=O)NCc2ccco2)c2c(=O)n(C)c(=O)n(C)c2n1	.	.	?	.	i	.
CC(/C=N/NC(=O)c1cccnc1)=C\c1ccccc1	-4%	-18%	i	-13%	i	19%
CCCN1C(=O)c2ccccc2NC1c1ccc(OC)cc1O (stereo not drawn)	?	1%	?	3%	5.8µM*	16%
Cc1ccccc1OCCNc1cc(N2CC(C)NC(C)C2)ccc1[N+](=O)[O-] (stereo not drawn)	-4%	?	?	4%	21µM*	?
O=C(CN(c1ccccc1F)S(=O)(=O)c1ccccc1)NC1CCCCCC1	-1%	15%	i	1%	4.6µM*	-1%
Cc1cc(C(=O)NNc2ccccc2F)no1	9.2µM*	5%	i	18%	i	-6%
COc1ccccc1C(=O)NNC(=O)c1cccc(O)c1	0%	?	i	-8%	i	?
COc1ccc(CNc2nc(N)nc3nc[nH]c23)cc1	.	.	i	.	i	.
SMILES	MCF10A rerep	Gal4-VP16 FLuc	KB-3-1 cytotox	SW480 rereplic	KB-V1 cytotox	RORgamma inh
COc1ccc(OCCNC(=O)c2cccc(Oc3ccc(C(F)(F)F)cc3[N+](=O)[O-])c2)cc1	?	-6%	?	-34%	2.9µM*	?
CC(C)(C)c1ccc(/C=C/C(=O)NC2=NCCS2)cc1	9%	4.5µM*	?	5%	?	2.8µM*
CC(C)Oc1ccc(CNC(=S)Nc2ccccc2)cc1Cl	-2%	11µM*	i	-20%	i	11µM*
CC1(C)CC(=O)N(c2cccc(Cl)c2)C(=O)C1	-4%	-4%	i	-19%	i	6%
Cc1cccc2c(N)c3c(nc12)CCCC3 (tested in a mixture with another compound)	?	-2%	i	?	i	-1%
CCC(C)NC(=O)CSc1nc2n[nH]c(C)c2c(=N)n1-c1cc(Cl)ccc1C (stereo not drawn)	.	.	i	.	i	.
CCN(Cc1nc2ccccc2c(=O)[nH]1)Cc1cc(=O)oc2cc(OC)ccc12	1%	16µM*	i	0%	?	14µM*
O=S(=O)(CCc1ccccc1)c1nnnn1-c1ccccc1	.	-4%	.	.	.	-1%
O=C(c1cnc2cc(-c3ccccc3)nn2c1)c1cc([N+](=O)[O-])ccc1O	.	.	?	.	i	.
COCCNC(=O)NC1(C(F)(F)F)Oc2ccc(Cl)cc2O1 (stereo not drawn)	15%	?	23µM*	3%	?	?
OC(CN(c1ccccc1)c1ccccc1)Cn1cnc2ccccc21 (stereo not drawn)	6%	?	?	-2%	18µM*	-21%
Cc1cc2cc(CNC(=S)Nc3ccc(OC(F)F)cc3)ccc2n1C	?	-4%	i	1%	i	-27%
CC(=O)N1N=C(c2ccc(Br)cc2)CC1c1cn(C)c2ccccc12 (stereo not drawn)	18µM*	-11%	i	24%	?	9%
CN(CC(=O)O)c1ccc(/C=C/c2ccnc3ccccc23)cc1	.	.	i	.	?	.
Cc1nn(-c2ccccc2)c(N2CCCC2)c1/C=N/NC(=O)c1cc(-c2ccccc2)nc2ccccc12	?	-19%	i	13%	i	15%
Cc1ccc(NC(=O)c2nc(C)n(-c3ccc([N+](=O)[O-])cc3)n2)cc1	1%	-9%	i	-3%	12µM*	-8%
O=C(Nc1cc(Br)c(O)c(Br)c1)c1cccc(NC(=O)c2ccco2)c1	0.73µM*	0%	i	-27%	i	-1%[1.91 µM]
CCOc1ccc(/C(CCC(=O)O)=N/NC(=S)NC(C)C)cc1	1%	?	i	8%	i	11µM*
COc1ncc2nc(C)c(=O)n(Cc3cccs3)c2n1	.	-7%	.	.	.	16%
COCCn1c(=O)c(-c2ccc(F)cc2)nc2cncnc21	.	-11%	.	.	.	2%
O=C(N/N=C/c1cccc(F)c1)c1c(O)c2ccccc2[nH]c1=O	-21%	-1%	?	-6%	?	?
